Measurements from PubChem BioAssay (NCI).
About 83,000 compounds went through this panel and 20% of them were active in at least one assay; those are over-represented in the sample as a whole.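 Method: cells in 96-well plates; compound added at one concentration; 48 h incubation; percent growth measured; values under 10 scored active.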 A number with no mark means an inactive call. Activity calls are given as the source filed them.

Assays:
Test in all cases: NCI-60 one-dose screen, 48 h (100 = growth as untreated, 0 = no growth, -100 = all killed)
Conditions in all cases: 10 µM unless noted
[1] = system: DU-145 prostate
[2] = system: K-562 leukemia
[3] = system: MALME-3M melanoma
[4] = system: MDA-MB-231 breast
[5] = system: RXF 393 renal
[6] = system: SF-268 CNS
[7] = system: SF-295 CNS
[8] = system: SF-539 CNS
[9] = system: UACC-257 melanoma
[10] = system: M14 melanoma
[11] = system: HCT-15 colon
[12] = system: HT29 colon
[13] = system: SNB-75 CNS
[14] = system: SNB-19 CNS
[15] = system: U251 CNS
[16] = system: PC-3 prostate
[17] = system: SK-MEL-5 melanoma
[18] = system: UACC-62 melanoma
[19] = system: LOX IMVI melanoma
[20] = system: SK-MEL-28 melanoma

Structure (SMILES): CN1CCN(Cc2ccc(NC(=O)c3cncc(C#Cc4cnc5ccc(NCCCO)nn45)c3)cc2C(F)(F)F)CC1
- growth [1]: -16.5% (active)
- growth [2]: 0.484% (active)
- growth [3]: -56.1% (active)
- growth [4]: 12.2%
- growth [5]: -89% (active)
- growth [6]: -44.4% (active)
- growth [7]: -12.1% (active)
- growth [8]: -78.1% (active)
- growth [9]: -43.8% (active)
- growth [10]: -91% (active)
- growth [11]: 1.94% (active)
- growth [12]: -2.42% (active)
- growth [13]: -70.8% (active)
- growth [14]: -0.64% (active)
- growth [15]: -68% (active)
- growth [16]: -19.2% (active)
- growth [17]: -87% (active)
- growth [18]: -14.1% (active)
- growth [19]: -86.3% (active)
- growth [20]: -21% (active)

Structure (SMILES): CCNC(=O)N1CCc2cc(OC)c(OCCc3ccc(OC)nc3)cc2C1c1ccc(C)cc1C (stereo not given)
- growth [1]: 12%
- growth [2]: 11%
- growth [3]: 51.5%
- growth [4]: 15%
- growth [5]: 2.44% (active)
- growth [6]: 20.7%
- growth [7]: 7.92% (active)
- growth [8]: 5.2% (active)
- growth [9]: 41.9%
- growth [10]: 12.9%
- growth [11]: 6.9% (active)
- growth [12]: 1.6% (active)
- growth [13]: 45.8%
- growth [14]: 25.7%
- growth [15]: 11.1%
- growth [16]: 26.8%
- growth [17]: -31.6% (active)
- growth [18]: 25.6%
- growth [19]: 3.95% (active)
- growth [20]: 41.5%

Structure (SMILES): C=CC(=O)N1CCC=C(c2cc3c(N[C@H](C)c4ccccc4)ncnc3[nH]2)C1
- growth [1]: 42.9%
- growth [2]: 37%
- growth [3]: 101%
- growth [4]: 44.4%
- growth [5]: -17% (active)
- growth [6]: 60.1%
- growth [7]: 72%
- growth [8]: 74.6%
- growth [9]: 87.4%
- growth [10]: 85.9%
- growth [11]: 73.2%
- growth [12]: 66.5%
- growth [13]: 3.25% (active)
- growth [14]: 77.1%
- growth [15]: 84.2%
- growth [16]: 68.9%
- growth [17]: 85.7%
- growth [18]: 68.5%
- growth [19]: 57.5%
- growth [20]: 91.6%

Structure (SMILES): CCOC(=O)c1c(N)c(C#N)cn1-c1cc(OC)c(OC)c(OC)c1
- growth [1]: 110%
- growth [2]: 105%
- growth [3]: 102%
- growth [4]: 100%
- growth [5]: 112%
- growth [6]: 111%
- growth [7]: 99%
- growth [8]: 92.6%
- growth [9]: 111%
- growth [10]: 109%
- growth [11]: 106%
- growth [12]: 107%
- growth [13]: 92.7%
- growth [14]: 101%
- growth [15]: 114%
- growth [16]: 105%
- growth [17]: 111%
- growth [18]: 101%
- growth [19]: 97.8%
- growth [20]: 108%

Structure (SMILES): C=C=COc1cccc(/C(N)=N/C(N)=N/c2nc3ccccc3s2)c1
- growth [1]: 101%
- growth [2]: 23.5%
- growth [3]: 93%
- growth [4]: 76.2%
- growth [5]: 104%
- growth [6]: 78.1%
- growth [7]: 110%
- growth [8]: 70.4%
- growth [9]: 104%
- growth [10]: 67.9%
- growth [11]: 83.6%
- growth [12]: 107%
- growth [13]: 85.6%
- growth [14]: 97.5%
- growth [15]: 80.5%
- growth [16]: 30.3%
- growth [17]: 98.5%
- growth [18]: 94.2%
- growth [19]: 37.7%
- growth [20]: 64%

Structure (SMILES): CC(=O)c1ccc(Nc2nc(SCC(C)C)nc(-c3ccc(F)cc3)c2C#N)cc1
- growth [1]: 113%
- growth [2]: 106%
- growth [3]: 114%
- growth [4]: 106%
- growth [5]: 118%
- growth [6]: 114%
- growth [7]: 118%
- growth [8]: 105%
- growth [9]: 106%
- growth [10]: 115%
- growth [11]: 104%
- growth [12]: 107%
- growth [13]: 125%
- growth [14]: 112%
- growth [15]: 104%
- growth [16]: 108%
- growth [17]: 101%
- growth [18]: 108%
- growth [19]: 112%
- growth [20]: 108%

Structure (SMILES): COc1cc2oc(-c3cccc(N)c3)cc(=O)c2c(OC)c1OC
- growth [1]: 108%
- growth [2]: 107%
- growth [3]: 101%
- growth [4]: 100%
- growth [5]: 117%
- growth [6]: 104%
- growth [7]: 93.4%
- growth [8]: 99.6%
- growth [9]: 119%
- growth [10]: 111%
- growth [11]: 101%
- growth [12]: 109%
- growth [13]: 97.8%
- growth [14]: 97.8%
- growth [15]: 103%
- growth [16]: 98.7%
- growth [17]: 98.8%
- growth [18]: 93.5%
- growth [19]: 111%
- growth [20]: 108%

Structure (SMILES): Nc1nc(Nc2ccccc2SSc2ccccc2Nc2nc(N)nc(-c3ccccc3)n2)nc(-c2ccccc2)n1
- growth [1]: 69.4%
- growth [2]: 62.6%
- growth [3]: 104%
- growth [4]: 62.6%
- growth [5]: 50.2%
- growth [6]: 49%
- growth [7]: 26.1%
- growth [8]: 96.2%
- growth [9]: 108%
- growth [10]: 91.9%
- growth [11]: 48.5%
- growth [12]: 111%
- growth [13]: 55.7%
- growth [14]: 74.5%
- growth [15]: -22.7% (active)
- growth [16]: 42.9%
- growth [17]: 89.2%
- growth [18]: 76.3%
- growth [19]: -34.3% (active)
- growth [20]: 93.9%

Structure (SMILES): Nc1nc(-c2cccc([N+](=O)[O-])c2)c(N=Nc2cccc([N+](=O)[O-])c2)s1
- growth [1]: 56.7%
- growth [2]: 81.9%
- growth [3]: 52.4%
- growth [4]: 19.5%
- growth [5]: -64.5% (active)
- growth [6]: 14.7%
- growth [7]: 1.91% (active)
- growth [8]: -26.4% (active)
- growth [9]: 88.6%
- growth [10]: 14.9%
- growth [11]: 62%
- growth [12]: 94.2%
- growth [13]: -8.63% (active)
- growth [14]: 20.9%
- growth [15]: -43% (active)
- growth [16]: 74.7%
- growth [17]: 63.9%
- growth [18]: 54.7%
- growth [19]: 13.4%
- growth [20]: 61.3%

Structure (SMILES): C=CC(=O)N1CC=C(c2cc3c(N[C@H](C)c4ccccc4)ncnc3[nH]2)CC1
- growth [1]: 40.3%
- growth [2]: 84.2%
- growth [3]: 104%
- growth [4]: 47.8%
- growth [5]: -27.6% (active)
- growth [6]: 63.4%
- growth [7]: 79%
- growth [8]: 60.1%
- growth [9]: 102%
- growth [10]: 100%
- growth [11]: 82.6%
- growth [12]: 54%
- growth [13]: -0.73% (active)
- growth [14]: 91.9%
- growth [15]: 94.6%
- growth [16]: 82.7%
- growth [17]: 95.5%
- growth [18]: 85.5%
- growth [19]: 56.2%
- growth [20]: 104%

Structure (SMILES): N#C/C(=C\c1ccc(-c2ccc(Cl)cc2Cl)o1)c1ccc(F)cc1
- growth [1]: 102%
- growth [2]: 92.5%
- growth [3]: 98.7%
- growth [4]: 83.4%
- growth [5]: 67.5%
- growth [6]: 92.3%
- growth [7]: 99.8%
- growth [8]: 89.9%
- growth [9]: 104%
- growth [10]: 95.3%
- growth [11]: 94.5%
- growth [12]: 96.4%
- growth [13]: 77.6%
- growth [14]: 96.7%
- growth [15]: 98.5%
- growth [16]: 87.8%
- growth [17]: 95.7%
- growth [18]: 71.2%
- growth [19]: 87.6%
- growth [20]: 102%

Structure (SMILES): COc1ccc(-n2c(SCc3n[nH]c(=S)o3)nc3ccc(Cl)cc3c2=O)cc1
- growth [1]: 96.3%
- growth [2]: 99.6%
- growth [3]: 95.3%
- growth [4]: 94.6%
- growth [5]: 89.5%
- growth [6]: 92.1%
- growth [7]: 97.3%
- growth [8]: 91.5%
- growth [9]: 102%
- growth [10]: 112%
- growth [11]: 93.6%
- growth [12]: 105%
- growth [13]: 95.5%
- growth [14]: 92.9%
- growth [15]: 104%
- growth [16]: 101%
- growth [17]: 93.5%
- growth [18]: 92%
- growth [19]: 101%
- growth [20]: 95.1%

Structure (SMILES): COc1cc(-c2nn(C(C)(C)C)cc2-c2ccnc(NCCCNS(=O)(=O)c3ccccc3)n2)ccc1Cl
- growth [1]: 67.2%
- growth [2]: 40.7%
- growth [3]: 84%
- growth [4]: 49.3%
- growth [5]: -1.53% (active)
- growth [6]: 58.2%
- growth [7]: 83.1%
- growth [8]: 83.7%
- growth [9]: 95.1%
- growth [10]: 96.1%
- growth [11]: 60.1%
- growth [12]: 70.3%
- growth [13]: 49.1%
- growth [14]: 97.2%
- growth [15]: 91.7%
- growth [16]: 54.8%
- growth [17]: 72.7%
- growth [18]: 78.4%
- growth [19]: 62.7%
- growth [20]: 93%

Structure (SMILES): N/C(=N\C(N)=N\c1nc2ccccc2s1)c1cccc(F)c1
- growth [1]: 104% [5 µM]
- growth [2]: 89.2% [5 µM]
- growth [3]: 91.5% [5 µM]
- growth [4]: 78.7% [5 µM]
- growth [5]: 122% [5 µM]
- growth [6]: 99.1% [5 µM]
- growth [7]: 87.8% [5 µM]
- growth [8]: 100% [5 µM]
- growth [9]: 104% [5 µM]
- growth [10]: 98.4% [5 µM]
- growth [11]: 94.6% [5 µM]
- growth [12]: 111% [5 µM]
- growth [13]: 89.2% [5 µM]
- growth [14]: 96% [5 µM]
- growth [15]: 94.1% [5 µM]
- growth [16]: 75.5% [5 µM]
- growth [17]: 98.2% [5 µM]
- growth [18]: 89.1% [5 µM]
- growth [19]: 83.2% [5 µM]
- growth [20]: 108% [5 µM]

Structure (SMILES): CNC(=O)c1cc(-n2ccc3cc(NC(=O)Nc4ccc(N5CCOCC5)c(C(F)(F)F)c4)ccc32)ccn1
- growth [1]: 54.9%
- growth [2]: 4.09% (active)
- growth [3]: 82%
- growth [4]: 45.4%
- growth [5]: -27.5% (active)
- growth [6]: 72.6%
- growth [7]: 12.3%
- growth [8]: 23.3%
- growth [9]: 56.8%
- growth [10]: 23.6%
- growth [11]: 30.2%
- growth [12]: 19.6%
- growth [13]: 17.1%
- growth [14]: 74.2%
- growth [15]: 42%
- growth [16]: 4.72% (active)
- growth [17]: 4.69% (active)
- growth [18]: 13.4%
- growth [19]: 13.3%
- growth [20]: 62.9%
